Sampled rows, rich in hits. Any-hit rate of the full collection: about 1.1%.
GPT2 inhibitor: blocks human glutamate pyruvate transaminase 2; Q8TD30; Recombinant GPT2, coupled pyruvate oxidase/HRP Amplex Red fluorescence; Potency, µM (highest dose often 57.7 µM), without a hit: top-dose activity change, negative = inhibition, usual class: inhibitors; actives 0.25% (n = 100,000); further: potency means the concentration at half of the fitted maximal effect; nearly all actives have a fitted effect of over 60% in size
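GPT2 10ng/uL, a-KG 250uM, L-Ala 2mM, HEPES pH7.5 + 0.0001% Tween; 30 min RT. Then Amplex mix (PO/HRP/ThPP), 30 min RT dark, fluorescence. AOA 50uM used as positive control.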
IP6K1 inhibitor: inhibitors of human IP6K1 | Q92551 | IP6K1 kinase, ADP-Glo luminescence, 2 h; hits give low values | activity change, % (series mostly up to about 58 µM) | actives 0.81% (n = 140,000) | AID 1645851; in the data active means activity change below about -25%
Target sequence (Q92551 whole entry, looked up): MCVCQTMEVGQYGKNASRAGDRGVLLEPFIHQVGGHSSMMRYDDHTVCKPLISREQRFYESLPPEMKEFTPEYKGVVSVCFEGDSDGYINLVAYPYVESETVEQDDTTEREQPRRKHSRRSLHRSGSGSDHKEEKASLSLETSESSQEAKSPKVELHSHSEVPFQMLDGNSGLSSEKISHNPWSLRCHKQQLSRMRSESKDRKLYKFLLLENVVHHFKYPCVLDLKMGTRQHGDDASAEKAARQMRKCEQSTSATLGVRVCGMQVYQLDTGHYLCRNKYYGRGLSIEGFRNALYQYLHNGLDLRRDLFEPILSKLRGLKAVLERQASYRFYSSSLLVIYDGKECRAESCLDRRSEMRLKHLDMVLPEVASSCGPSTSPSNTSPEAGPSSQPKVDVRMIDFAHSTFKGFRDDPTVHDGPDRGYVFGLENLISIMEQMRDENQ
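ADP-Glo luminescence measures ADP made by human IP6K1 during a 2 h RT reaction with ATP/IP6 (mix at 1.3 mM/130 uM); top library doses 57.5 and 19.1 uM final.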
SNCA viab count: reduces viability of HEK-293 SNCA reporter cells; HEK-293-SNCA-luc viability, GF-AFC fluorescence, 24 h; Potency, µM (highest dose often 57.1 µM), for the others: at the highest dose activity change, negative = cytotoxicity, usual class: cytotoxic; actives 0.12% (n = 150,000);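 further: potency means the concentration at half of the fitted maximal effect; 0% = DMSO-treated cells and -100% = medium-only wells without cells; nearly all actives have a fitted effect of over 30% in size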
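Cytotoxicity counterscreen: after 24 h compound treatment of genome-edited SNCA-luciferase HEK-293 cells, live-cell protease substrate GF-AFC read by fluorescence after 30 min; activity scaled between DMSO (0%) and medium-only (-100%), curves Hill-fitted.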
SNCA expr inhib: inhibitors of alpha-synuclein (SNCA) gene expression. actives 0.17% (n = 140,000). HEK-293 SNCA-luciferase knock-in, luminescence, 24 h. Potency, µM (doses to about 57.2 µM), for the others: at the top dose activity change, negative = inhibition, most hits filed as inhibitors;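 further: potency means the concentration at half of the fitted maximal effect; plate controls were DMSO cells for no effect and cell-free wells for full effect; nearly all actives have a fitted effect of over 45% in size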
IP6K1 inh cnf: confirmation of human IP6K1 inhibitors; shares compounds with IP6K1 inhibitor; recombinant IP6K1 kinase, ADP-Glo luminescence, 2 h; actives 13% (n = 1,200); Potency, µM (top dose mostly 49 µM), for the others: at the highest dose activity change, negative = inhibition, hits mostly inhibitors; further: potency means the concentration at half of the fitted maximal effect; nearly all actives have a fitted effect of over 65% in size
Active calls of the source: *; i = inactive; ? = inconclusive; . = no result shown; [ ] = remark or other dose. Unless noted, the call rests on the fitted dose curve; in most records, active means well fitted curve in the direction sought with a large enough effect; inconclusive means small, poorly fitted or top-dose-only effect, or another doubt; inactive means no such curve, though single readings can be large; an effect the other way counts as inactive or inconclusive. Unless noted, on the % scale 0 is the no-effect control and ±100 the full control effect.

SMILES	GPT2 inhibitor	IP6K1 inhibitor	SNCA viab count	SNCA expr inhib	IP6K1 inh cnf
Cc1ccc(S(=O)(=O)N2CCCc3cc(NS(=O)(=O)c4cccc(Cl)c4)ccc32)cc1	.	-26*	-23%	?	6%
NC(=O)Cc1c[nH]c2ncc(-c3ccc(Cl)cc3)cc12	4%[88.5 µM]	-43*	-3%[87.6 µM]	10%[87.6 µM]	?
Cc1cccc(C(=O)N2CCC(c3nc(C4CCOCC4)no3)C2)c1 (stereo unspecified)	i	9	-6%	10%	.
COCCNC(=O)c1ccc2c(=O)n(CCc3ccccc3)c(SCC(=O)CC(=O)OC)nc2c1	.	-25*	-3%	-20%	-10%
COc1c(C(CC(C)C)OC(C)=O)ccc(Oc2c(O)cc(C)cc2/C=C/C(C)=O)c1C(=O)O (stereo unspecified)	-53%[27.3 µM]	-14	-36%[23.9 µM]	.	.
O=C(NC1CCCN(c2ccnc3ccnn23)C1)c1ccc2c(c1)OCO2 (stereo unspecified)	0%	-6	?	21%	.
COc1ccc(Nc2ccnc(N3CCCC(C(=O)N4CCC(c5ccccc5)CC4)C3)n2)cc1 (stereo unspecified)	-10%	14	?	?	.
Cc1ccc(C)c(Cn2cc(S(=O)(=O)c3ccc(Cl)cc3)c(=O)c3cc(F)ccc32)c1	.	-25*	10%	-3%	6%
COc1ccc(NC(=O)c2nc(S(=O)(=O)Cc3ccc(C)cc3)ncc2Cl)cc1	.	4	?	?	.
COc1ccc(C)cc1NC(=O)c1cc(S(=O)(=O)N2CCN(c3cccc(C)c3C)CC2)ccc1F	.	23	4%	20%	.
CCc1nnc(NC(=O)c2nc(S(=O)(=O)Cc3ccc(C)cc3)ncc2Cl)s1	.	-33*	28µM*	?	-10%
CC[C@H](CO)Nc1nc(Nc2cccc(-c3ccccn3)c2)c2ncn(C(C)C)c2n1	?	-11	-35%	.	.
CN1C(=O)CC[C@H]1c1cccnc1	-1%	-14	-4%	-3%	.
CCN(CC)Cc1c(NC(=O)c2ccc(OC)cc2)sc2c1CCCC2	.	-3	-21%	42%	.
Cc1ccc2c(n1)sc1c(=O)n(-c3cccc(C(F)(F)F)c3)nnc12	.	-27*	-4%	21%	-17%
O=C(c1ccc(F)cc1)N1CCC(C(=O)N2CCC(N3CCOCC3=O)CC2)CC1	i	0	7%	-16%	.
CC(C)c1ccc(NC(=O)c2cc(S(=O)(=O)NCCc3ccccc3)ccc2F)cc1	.	-15	-4%	?	.
O=C(O)COc1ccc(-c2nccc3c2C(=O)N(Cc2c[nH]c4ccccc24)CC(COc2ccc(F)cc2F)O3)cc1 (stereo unspecified)	i	9	-2%	7%	.
O=S(=O)(NC1CCN(c2ccc3nnc(-c4ccccc4)n3n2)CC1)c1cccs1	.	-27*	.	.	?
COc1ccc(CCCc2nnc(SCC(=O)Nc3cccc(C)c3)o2)cc1	.	-33*	-3%	-11%	-13%
Cc1c(C)n(C)c2ccc(C(=O)N3CCN(c4ccccc4)CC3)cc12	.	-27*	9%	11%	-17%
Cc1ncccc1C(=O)N1CCC2(CC1)CC(N(Cc1ccc(F)cc1)C1CC1)CCO2 (stereo unspecified)	i	12	-6%	-13%	.
Cc1ccc(C(C(=O)N2CCC(Cc3noc(C)n3)CC2)N(C)C)cc1 (stereo unspecified)	2%[11.5 µM]	-27*	0%	19%	3%
CCOc1ccccc1CN1C(=O)c2ccccc2C1C(=O)NC1CCCCCC1 (stereo unspecified)	.	-41*	?	-5%	-18%
O=C1CC2(CCN(C(=O)C3CCCN3C(=O)c3ccccc3)CC2)Oc2ccccc2N1 (stereo unspecified)	i	-8	0%	8%	.
SMILES	GPT2 inhibitor	IP6K1 inhibitor	SNCA viab count	SNCA expr inhib	IP6K1 inh cnf
COc1ccc(C2=NS(=O)(=O)N(C)C(C(=O)NCc3ccccc3)=C2)cc1OC	.	-26*	4%	38%	-12%
CCOC(=O)C1c2c(OC)ccc3c2C(=CC(C)(C)CO3)CN1Cc1ccc(NC(C)=O)cc1 (stereo unspecified)	.	2	.	.	.
CC(=O)OC1C(OC(=O)c2ccccc2)C2C(C)(C)CC(=O)CC2(C)C23CCC(C)(C2)C(O)CC13 (stereo unspecified)	i	-7	-13%[23.9 µM]	.	.
COc1cccc(C2c3c(oc4ccc(C)cc4c3=O)C(=O)N2CCCN2CCOCC2)c1OC (stereo unspecified)	.	-25*	-3%	-6%	-2%
CCOC(=O)C1CCCN(Cc2cn3c(-c4ccc(Br)cc4)nnc3s2)C1 (stereo unspecified)	.	-9	-16%	-12%	.
CCn1c(=O)c2c(cc(C)n2C)n(CC(=O)Nc2ccccc2C)c1=O	i	13	-14%	-14%	.
Cc1ccc(OCc2ccc(-c3nc(C#N)c(N4CCN(c5cccc(Cl)c5)CC4)o3)o2)cc1	.	-34*	14%	-17%	-3%
O=C(NC1CN(c2ccnc3ccnn23)C1)c1ccccc1	1%	3	6%	6%	.
O=C(CCC[C@H]1NC[C@@H]2CC1CN(Cc1ccccc1)C2)N1CCCCC1	i	4	3%	-18%	.
Cc1cccc(NC(=O)Cn2nnc(C(=O)Nc3ccc(F)c(Cl)c3)c2N)c1	.	-34*	-13%	3%	-17%
Cc1oc2c(c(C)cc3oc(=O)c(CC(=O)NCCc4ccccc4F)c(C)c32)c1C	.	-27*	-1%	17%	-12%
O=C(c1ccccc1Cl)N1CCCC(C(=O)N2CCC(N3Cc4cccn4C3=O)CC2)C1 (stereo unspecified)	i	-3	3%	28%	.
c1ccc(-c2nc(-c3ccncc3)no2)c(OC2CCN(C3CCCC3)C2)c1 (stereo unspecified)	i	-9	-9%	10%	.
COc1ccc(N2CCN(CC(O)COc3ccc(C(C)(C)C)cc3)CC2)cc1 (stereo unspecified)	.	-29*	-6%	3%	-9%
O=C(Cc1c[nH]c2ncc(-c3cccc(OC(F)(F)F)c3)cc12)NCc1cccnc1	?	-13	-16%[87.6 µM]	-11%[87.6 µM]	.
Cc1ccccc1-c1[nH]nc2ncc(-c3cccc(O)c3)nc12	0%[88.5 µM]	4	-18%[87.6 µM]	-12%[87.6 µM]	.
CC(=O)Nc1cccc(-c2nc(-c3c(C)noc3C)cc3cc(C)oc23)c1	?	-28*	-9%[87.6 µM]	28%[87.6 µM]	-29%
O=C(O)c1cc(-c2ccccc2CO)cc(S(=O)(=O)N2CCCCCC2)c1	4%[11.5 µM]	-30*	-2%	2%	-16%
COc1cccc(CCC(=O)N2C[C@@H]3CC[C@H](C2)N(CC2CCC2)C3=O)c1	i[11.5 µM]	-31*	6%	14%	-11%
COc1ccc2c(c1)CN(Cc1ccccc1)C(=O)CCN2C(=O)C1CCC1	.	-4	.	.	.
COc1ccccc1-c1cccc(CN2CCC(NC(=O)c3ccccn3)CC2)c1	i	-1	1%	-6%	.
O=C(c1ccncc1)N1CCCN(c2ccnc3ccnn23)CC1	1%[88.5 µM]	-24	0%[87.6 µM]	13%[87.6 µM]	.

Bioassay records deposited in PubChem by National Center for Advancing Translational Sciences (NCATS).
